According to the supplement of paper PMC3545927:
The other results are listed elsewhere or left out. The true hit rate is not given.

B1: HC767 (peptide)
chain: CANSSPPVVPAGNASASA
B2: HC1169 (peptide)
chain: CAGVWRVDGIAGNASASA
B3: HC1961 (peptide)
chain: CANCTTPCSGAGNASASA
B4: FS-2210 (peptide)
chain: CARHARFGKKAGNASASA
B5: FS-3155 (peptide)
chain: CARHARQASEAGNASASA
B6: FS-2356 (peptide)
chain: CARPAREVDRAGNASASA
B7: HC1167 (peptide)
chain: CARGYKGVWRAGNASASA
B8: FS-2469 (peptide)
chain: CARVARTVDRAGNASASA
B9: FS-1716 (peptide)
chain: CARHRKNVDRAGNASASA
B10: FS-1953 (peptide)
chain: CARHARNVDRAGNASASA
B11: NG5 (peptide)
chain: CAMKYEIASEAGNASASA
B12: HC1859 (peptide)
chain: CATPPCSGSWAGNASASA
B13: HC522 (peptide)
chain: CAFLLLADARAGNASASA
B14: HC972 (peptide)
chain: CAPLLYRLGAAGNASASA
B15: HC1440 (peptide)
chain: CAMAKNEVFCAGNASASA
B16: HC312 (peptide)
chain: CAGCNCSIYPAGNASASA
B17: FS-805 (peptide)
chain: CAITARYHRDAGNASASA
B18: FS-1537 (peptide)
chain: CAIVARNHRDAGNASASA
B19: FS-1337 (peptide)
chain: CAHKHRSNRQAGNASASA
B20: FS-1261 (peptide)
chain: CARKPRVKRPAGNASASA
B21: FS-1456 (peptide)
chain: CAGKRRSRRQAGNASASA
B22: FS-1604 (peptide)
chain: CAPWNRKNRQAGNASASA
B23: FS-1400 (peptide)
chain: CARKPKRKRWAGNASASA
B24: FS-3138 (peptide)
chain: CASSRRDSSWAGNASASA
B25: HC1913 (peptide)
chain: CATTPCSGRWAGNASASA
B26: FS-193 (peptide)
chain: CASKRRDKRWAGNASASA
B27: HC1151 (peptide)
chain: CAWDWICEVLAGNASASA
B28: HC847 (peptide)
chain: CAIPFYGKAIAGNASASA
B29: HC1628 (peptide)
chain: CAGGRAAICGAGNASASA
B30: HC1563 (peptide)
chain: CATRDPTTPLAGNASASA
B31: HC1601 (peptide)
chain: CAPIIQRLHGAGNASASA
B32: FS-1487 (peptide)
chain: CASKRRARRQAGNASASA
B33: HC2161 (peptide)
chain: CANVVTSTWVAGNASASA
B34: FS-698 (peptide)
chain: CANVVRARRQAGNASASA
B35: FS-1412 (peptide)
chain: CASKRRSRRQAGNASASA
B36: HC1417 (peptide)
chain: CAPPHSAKSKAGNASASA
B37: HC1930 (peptide)
chain: CATTPCSGSVAGNASASA
B38: HC194 (peptide)
chain: CAKARRPEGRAGNASASA
B39: HC888 (peptide)
chain: CANTCVTQTVAGNASASA
B40: HC1054 (peptide)
chain: CAIASLMAFTAGNASASA
B41: FS-3107 (peptide)
chain: CARTKRLAIFAGNASASA
B42: FS-1976 (peptide)
chain: CARTKRYFAKAGNASASA
B43: FS-1689 (peptide)
chain: CARDDRSTSFAGNASASA
B44: FS-2190 (peptide)
chain: CARTKRSAFFAGNASASA
B45: FS-2313 (peptide)
chain: CARTKRDYDFAGNASASA
B46: FS-2314 (peptide)
chain: CARTKRLTAQAGNASASA
B47: DV6 (peptide)
chain: CAGLKRGGAKAGNASASA
B48: FS-2823 (peptide)
chain: CARTKKAKMKAGNASASA

Target: furin, P09958
Sequence (P09958 whole entry): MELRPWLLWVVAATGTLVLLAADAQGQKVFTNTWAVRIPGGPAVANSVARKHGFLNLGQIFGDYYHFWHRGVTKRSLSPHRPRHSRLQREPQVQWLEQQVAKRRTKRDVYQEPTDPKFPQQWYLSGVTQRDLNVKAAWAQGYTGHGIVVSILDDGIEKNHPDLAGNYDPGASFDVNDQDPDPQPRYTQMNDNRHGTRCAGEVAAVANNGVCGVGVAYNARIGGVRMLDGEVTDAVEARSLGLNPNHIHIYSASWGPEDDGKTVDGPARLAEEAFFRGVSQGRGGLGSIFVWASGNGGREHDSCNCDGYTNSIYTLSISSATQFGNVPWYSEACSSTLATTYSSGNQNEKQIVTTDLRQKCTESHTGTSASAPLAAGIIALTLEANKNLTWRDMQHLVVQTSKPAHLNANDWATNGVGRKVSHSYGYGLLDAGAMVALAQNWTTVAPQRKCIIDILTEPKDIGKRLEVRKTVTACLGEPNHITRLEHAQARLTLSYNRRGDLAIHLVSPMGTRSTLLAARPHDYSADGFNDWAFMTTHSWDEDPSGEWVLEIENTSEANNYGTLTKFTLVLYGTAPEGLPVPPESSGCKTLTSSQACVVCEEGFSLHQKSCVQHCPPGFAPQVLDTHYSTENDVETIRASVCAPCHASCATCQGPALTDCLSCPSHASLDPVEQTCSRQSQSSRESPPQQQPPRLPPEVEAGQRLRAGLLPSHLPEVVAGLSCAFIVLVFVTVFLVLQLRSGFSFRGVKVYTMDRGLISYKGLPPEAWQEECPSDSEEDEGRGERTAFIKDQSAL
Test: furin cleavage Z-score vs untreated control; higher = more cleavage, active = 3.5 or more, inactive = 1 or less, 8 variable residues between constant flanks
How it was run: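 Sequencing of released DNA, tagged with adapters by PCR, gave read counts used as abundance. That DNA was freed when purified furin cut N-terminally bead-bound 8-mer peptides fused to a cDNA oligonucleotide, in 0.01 ml reactions at 1:10 enzyme:substrate in 50 mM HEPES pH 7.5 with CaCl2 and NaCl, lasting 7.5, 15 or 30 min. The cleavage Z-score was the lowess-adjusted log count versus furin-free reactions, scaled by median absolute deviation.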

Sequence | furin cleavage Z-score (7.5 min) | furin cleavage Z-score (15 min) | furin cleavage Z-score (30 min)
B1 | -0.356 (inactive) | 1.59 | -0.293 (inactive)
B2 | -0.937 (inactive) | 0.416 (inactive) | -0.826 (inactive)
B3 | -0.578 (inactive) | -3.89 (inactive) | 1.28
B4 | 0.851 (inactive) | -1.52 (inactive) | 1.21
B5 | 1.74 | 4.48 (active) | 5.03 (active)
B6 | 5.34 (active) | 5.29 (active) | 4.96 (active)
B7 | 0.51 (inactive) | 0.617 (inactive) | -0.00561 (inactive)
B8 | 5.8 (active) | 7.75 (active) | 8.43 (active)
B9 | -0.386 (inactive) | 1.53 | 1.32
B10 | 6.92 (active) | 10.7 (active) | 9.36 (active)
B11 | -0.26 (inactive) | -1.67 (inactive) | 0.146 (inactive)
B12 | -0.56 (inactive) | -0.533 (inactive) | -0.721 (inactive)
B13 | -0.934 (inactive) | -0.696 (inactive) | -0.66 (inactive)
B14 | 0.619 (inactive) | -1.01 (inactive) | 0.0559 (inactive)
B15 | 0.471 (inactive) | 0.162 (inactive) | 0.531 (inactive)
B16 | 0.264 (inactive) | -0.894 (inactive) | 0.418 (inactive)
B17 | 2.27 | 3.38 | 4.17 (active)
B18 | 4.29 (active) | 3.17 | 2.88
B19 | 1.05 | 3.88 (active) | 1.67
B20 | 1.31 | 0.832 (inactive) | 1.57
B21 | 9.9 (active) | 10.6 (active) | 6.67 (active)
B22 | -0.25 (inactive) | 0.846 (inactive) | 3.14
B23 | 8.47 (active) | 10.9 (active) | 7.59 (active)
B24 | -0.452 (inactive) | -0.483 (inactive) | -0.978 (inactive)

Sequence | furin cleavage Z-score (7.5 min) | furin cleavage Z-score (15 min) | furin cleavage Z-score (30 min)
B25 | -1.94 (inactive) | 0.288 (inactive) | -0.595 (inactive)
B26 | 8.33 (active) | 9.38 (active) | 9.36 (active)
B27 | -0.473 (inactive) | 1.19 | 1.97
B28 | -0.737 (inactive) | -1.38 (inactive) | 0.0496 (inactive)
B29 | -1.4 (inactive) | -1.23 (inactive) | -0.629 (inactive)
B30 | 0.197 (inactive) | -2.67 (inactive) | -1.41 (inactive)
B31 | -1.06 (inactive) | -0.433 (inactive) | -1.21 (inactive)
B32 | 7.99 (active) | 8.93 (active) | 6.94 (active)
B33 | -0.344 (inactive) | 0.91 (inactive) | 0.172 (inactive)
B34 | 12.8 (active) | 12 (active) | 10.3 (active)
B35 | 8.55 (active) | 8.01 (active) | 5.96 (active)
B36 | -1.76 (inactive) | -0.582 (inactive) | -0.397 (inactive)
B37 | 0.2 (inactive) | 0.581 (inactive) | 1.22
B38 | -0.782 (inactive) | -1.19 (inactive) | -0.268 (inactive)
B39 | -0.737 (inactive) | -1.07 (inactive) | -1.56 (inactive)
B40 | -0.654 (inactive) | -1.12 (inactive) | 0.0832 (inactive)
B41 | 3.35 | 5.86 (active) | 5.79 (active)
B42 | 0.407 (inactive) | 1.7 | 4.11 (active)
B43 | 1.2 | -0.677 (inactive) | 2.85
B44 | 7.39 (active) | 8.86 (active) | 9.07 (active)
B45 | 5.48 (active) | 7.94 (active) | 9.08 (active)
B46 | -0.31 (inactive) | 0.417 (inactive) | 1.3
B47 | 0.716 (inactive) | 0.513 (inactive) | -0.692 (inactive)
B48 | -1.45 (inactive) | -0.415 (inactive) | -0.644 (inactive)
